Screens (PubChem)
This is a sample that favours compounds with a hit; in the whole collection about 5.3% have one here.
Tau FP inhib: tau fibrillization inhibition (FP); P10636; 0.39% of 280,000 active; K18 P301L tau heparin fibrillization, Alexa594 FP, 6 h; Potency, µM (series often up to 57.7 µM), usual class: inhibitors; also: nearly all actives have a fitted effect of over 55% in size
Target sequence (P10636 561-689 P618L limits assumed): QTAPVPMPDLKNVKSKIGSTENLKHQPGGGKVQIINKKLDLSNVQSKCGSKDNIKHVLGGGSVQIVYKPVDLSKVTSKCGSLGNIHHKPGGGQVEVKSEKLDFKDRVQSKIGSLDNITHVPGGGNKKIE
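Steps: dispense K18 P301L tau (15 uM plus 0.24 uM Alexa 594 tracer, final) in pH 7 sodium acetate; add compound; add heparin (20 uM final); incubate 6 hr, 37 C; add ThT (30 uM final); after 1 hr ambient, read FP.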
FBPA coupling cs: inhibits coupling enzyme system, counter-screen for aldolase hits; AID 2472; coupling enzyme system counterscreen, AmpLite Red fluorescence; activity change, negative = inhibition, % at 58.2 µM, hits read low; 0.67% of 290,000 active; in the data active = activity change below about -30%
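Counterscreen of the coupled detection system alone, without aldolase: glyceraldehyde-3-phosphate coupling enzymes plus AmpLite Red readout. Compounds at 57.5 uM final, 10 min RT preincubation, 20 min RT reaction, fluorescence 525/598 nm.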
Tau fluor counter: counter-screen for tau fibril formation inhibitors; tau K18 P301L Alexa594 fluorescence, heparin fibrillization; Potency, µM (doses to about 57.7 µM); 0.93% of 280,000 active; also: nearly all actives have a fitted effect of over 55% in size
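Human tau K18 P301L (15 uM unlabeled, 0.24 uM Alexa 594-labeled) in 100 mM sodium acetate pH 7 with 20 uM heparin, 6 hr at 37 C. ThT 30 uM added, 1 hr ambient; Alexa 594 FP and total fluorescence read at 555/632 nm.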
Sfp inh: blocks B. subtilis Sfp PPTase activity | Potency, µM, most hits filed as inhibitors | 3.5% of 310,000 active | Biochemical Sfp PPTase activity, qHTS | AID 1490 | Q9F4F7;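 also: the enzyme is Sfp with the accession as filed and its product quenches rhodamine fluorescence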
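Compounds were incubated with enzyme (final 15 nM) for 15 min at room temperature before substrate addition started the reaction. Fluorescence at 525 nm excitation, 598 nm emission was recorded immediately and after 30 minutes.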
Tau ThT inhib: inhibitors of human tau fibril formation, thioflavin T binding. P10636. recombinant tau K18 P301L, heparin-induced fibrillization, ThT fluorescence. Potency, µM (titrated, usually from 57.4 µM), most hits filed as inhibitors. 2.1% of 270,000 active. AID 1460; also: nearly all actives have a fitted effect of over 55% in size
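ThT emission at 510 nm, taken 1 hr after adding 30 uM dye, quantifies aggregates formed when 20 uM heparin acts on human tau K18 P301L for 6 hr at 37 C.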
KDM4E inh: inhibitors of human JMJD2E histone demethylase | B2RXH2 | JMJD2E catalytic domain, FDH-coupled NADH fluorescence (FDH is formaldehyde dehydrogenase) | Potency, µM (highest dose often 57.1 µM), usual class: inhibitors | 1.6% of 230,000 active | AID 2147; active = well fitted inhibition curve with a large enough effect, not every such curve was filed as active; inconclusive = small, poorly fitted or top-dose-only effect, or another doubt; inactive = no such curve, though single readings can be large or run the other way; also: nearly all actives have a fitted effect of over 50% in size
Target sequence (B2RXH2 1-337 limits assumed): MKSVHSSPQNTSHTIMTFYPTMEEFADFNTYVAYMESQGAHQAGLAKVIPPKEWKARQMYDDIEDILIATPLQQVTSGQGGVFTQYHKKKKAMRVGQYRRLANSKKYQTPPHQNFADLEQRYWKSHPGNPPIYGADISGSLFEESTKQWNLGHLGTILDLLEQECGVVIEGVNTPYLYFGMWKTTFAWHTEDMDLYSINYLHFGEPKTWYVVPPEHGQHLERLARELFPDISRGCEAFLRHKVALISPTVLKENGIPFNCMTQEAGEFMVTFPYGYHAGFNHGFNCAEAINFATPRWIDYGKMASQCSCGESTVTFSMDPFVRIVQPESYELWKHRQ
A number is an active result; – = inactive; ? = inconclusive; · = no result given; [ ] = remark or other dose. Unless noted, calls follow the shape of the dose curve; as a rule, active = well fitted curve in the direction sought with a large enough effect; inconclusive = small, poorly fitted or top-dose-only effect, or another doubt; inactive = no such curve, though single readings can be large; an effect the other way counts as inactive or inconclusive.

SMILES	Tau FP inhib	FBPA coupling cs	Tau fluor counter	Sfp inh	Tau ThT inhib	KDM4E inh
O=C(/C=C/c1ccc(Cl)cc1)c1cccnc1	–	–	–	?	?	–
Cc1ccc(/C=C2/SC(=S)N(C3CCCCC3)C2=O)o1	·	–	·	–	·	·
CCOC(=O)CSc1nc2ccccc2c(=O)n1CCc1ccc(OC)c(OC)c1	–	·	–	·	–	·
CCOC(=O)c1c(-c2ccccc2)oc2ccc(OCC)cc12	–	–	–	?	–	?
CC1(C)CC(=O)C(CC2=C(O)CC(C)(C)CC2=O)C(=O)C1	28µM	–	–	?	14µM	–
N#CC1=C2SCN(Cc3ccco3)CN2C(=O)CC1c1cccc2ccccc12 (stereo not given)	?	–	–	1.41µM	17.8µM	?
CC(=O)c1ccc(NC(=S)N2C(C)CCCC2C)cc1 (stereo not given)	–	–	–	44.7µM	–	–
CC(C)(C)NC(=S)N/N=C\c1ccc(-c2ccc([N+](=O)[O-])cc2)o1	–	–	?	32µM	7.1µM	–
O=C1CCCc2c1cc(C(=O)Nc1ccc(Br)cn1)c(=O)n2-c1ccccc1	?	-51.3	?	?	?	?
Cc1cc(Br)cc(C)c1OCCCCN(C)C	–	–	–	79.4µM	–	?
COc1ccc(CCNC(=O)c2nc(SCc3ccc(C)cc3)ncc2Cl)cc1OC	–	·	–	·	–	·
CCC1CN(C(=O)N2CCC(C(=O)N3CCN(c4ccccc4)CC3)CC2)c2ccccc2O1 (stereo not given)	?	·	11.2µM[quencher]	·	?	·
N[C@](CC1c2ccccc2Oc2ccccc21)(C(=O)O)[C@H]1C[C@@H]1C(=O)O	–	·	–	?	–	·
CC(=O)Nc1cccc(C(=O)/C=C/c2ccco2)c1	?	–	?	14µM	25µM	?
O=C(c1csnn1)N1CCC2(CC1)CN(c1ccccn1)C2	·	–	·	–	·	·
COc1ccccc1-n1c(SCC(=O)NC2CCS(=O)(=O)C2)nc2cc([N+](=O)[O-])ccc21 (stereo not given)	–	–	–	–	–	–
Oc1c(Cl)cc(Cl)cc1C(C#Cc1ccccc1)N1CCOCC1 (stereo not given)	–	–	?	–	14.1µM	–
COc1ccc(-c2cc(C(=O)Nc3cc(C)n(Cc4ccc(Cl)cc4)n3)no2)cc1OC	–	–	–	71µM	–	?
CNC(=S)Nc1cccc(C(=O)O)c1	–	–	–	56µM	–	–
O=C(NCc1cc(F)cc2c1OCCO2)[C@H]1C[C@@H]1[C@H](NP(=O)(c1ccccc1)c1ccccc1)c1ccccc1	–	–	–	–	–	?
O=C(NC(=S)Nc1cccc2c(O)cccc12)c1ccco1	·	–	·	50µM	·	·
COc1ccc(/C=C/C(=O)C2C(=O)C=C(C)OC2=O)cc1O (stereo not given)	–	–	?	–	25µM	?
COc1cccc(C(=O)CC2c3c(c(Br)c4c(c3OC)OCO4)CCN2C)c1 (stereo not given)	–	–	–	–	–	–
O=C(Nc1ccc(Cl)c(Cl)c1)Nc1nnc(CC2=CCCCC2)s1	8.9µM	–	?	–	–	–
Cc1cc(SCC(=O)O)nc2ccccc12	–	–	–	–	–	–
SMILES	Tau FP inhib	FBPA coupling cs	Tau fluor counter	Sfp inh	Tau ThT inhib	KDM4E inh
COC(=O)c1ccccc1NC(=O)c1ccc(COc2cccc3ccccc23)o1	–	–	–	56µM	–	?
CCOC(=O)c1ccc(Nc2c(OCC)c(=O)c2=O)cc1	–	–	17.8µM[quencher]	–	·	–
O=C(CCS(=O)(=O)c1ccc(Br)s1)Nc1cc(C(F)(F)F)cc(C(F)(F)F)c1	20µM	·	?	·	–	·
CCc1ccc(CNC(=O)CN2C(=O)c3cccnc3Oc3ccc(Cl)cc32)cc1	–	·	–	·	–	·
Cc1o[nH]c(=O)c1CCC(N)C(=O)O (stereo not given)	–	·	–	–	–	·
CC(C)OC(=O)c1sc2nc(-c3ccccc3)ccc2c1N	–	–	?	–	–	?
CCOC(=O)c1[nH]c2ccccc2c1NC(=O)c1ccco1	–	–	–	50µM	–	–
